Measured values: PubChem BioAssay (Tox21)
“And” between values parts separate entries of the source, which are not always exact repeats. Equal entries are not always repeated. Inconclusive results are not listed. The source made the active and inactive calls. Unless noted, the call rests on the fitted dose curve; in most records, active means well fitted curve in the direction sought with a large enough effect in the repeat runs; inconclusive means weak or mixed curves; inactive means flat fitted curve, though single readings scatter.

Columns and labels:
[1] = qHTS assay to test for compound auto fluorescence at 535 nm (green) in HEK293 cells (AID 720680)
[2] = qHTS assay to test for compound auto fluorescence at 460 nm (blue) in HEK293 cell free culture (AID 720681)
How it was run: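 Test compounds were pinned into cell-free culture medium (DMEM with 10% FBS) and fluorescence was read directly at Ex/Em 405/460 nm. Signals were expressed as fluorescence equivalents of triamterene, with DMSO vehicle as control.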

[3] = qHTS assay to test for compound auto fluorescence at 535 nm (green) in HEK293 cell free culture (AID 720682)
How it was run: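 Green-channel intensity (Ex/Em 485/535 nm) was recorded from compound-treated wells containing only DMEM with 10% FBS. Fluorescein provided the equivalency standard.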

[4] = qHTS assay to test for compound auto fluorescence at 590 nm (red) in HEK293 cell free culture (AID 720683)
How it was run: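 Tox21 10K library compounds were pinned into cell-free DMEM with 10% FBS and fluorescence was read at excitation 540 nm. Activity is expressed as Rose Bengal sodium equivalency.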

[5] = qHTS assay to test for compound auto fluorescence at 590 nm (red) in HepG2 cell free culture (AID 720684)
How it was run: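 Measured in medium alone (MEM containing 10% FBS) following pintool addition of compound; emission at 590 nm with 540 nm excitation, referenced to Rose Bengal sodium.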

[6] = qHTS assay to test for compound auto fluorescence at 460 nm (blue) in HepG2 cell free culture (AID 720685)
How it was run: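 Compound (23 nL) or DMSO pinned into cell-free MEM with 10% FBS; blue fluorescence read at 405/460 nm excitation/emission, expressed as auto-fluorescence equivalency to triamterene.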

[7] = qHTS assay to test for compound auto fluorescence at 535 nm (green) in HepG2 cell free culture (AID 720686)
[8] = qHTS assay to test for compound auto fluorescence at 460 nm (blue) in HepG2 cells (AID 720687)
How it was run: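 Cells (2,000/well in MEM with 10% FBS) attached overnight at 37 C, then were exposed to compound or DMSO for 1 hr at 37 C, 5% CO2. Fluorescence read at Ex/Em 405/460 nm, expressed as triamterene-equivalent signal.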

[9] = target: Glucocorticoid receptor (Homo sapiens) (UniProt P04150); experiment: qHTS assay to identify small molecule agonists of the glucocorticoid receptor (GR) signaling pathway (AID 720691; active means well fitted activation curve with a large enough effect in the signal ratio in the repeat runs, not every such curve was filed as active; the % refers to the signal ratio; further: potency means the concentration at half of the fitted maximal effect)
Sequence of Glucocorticoid receptor (Homo sapiens) (P04150 whole entry, looked up): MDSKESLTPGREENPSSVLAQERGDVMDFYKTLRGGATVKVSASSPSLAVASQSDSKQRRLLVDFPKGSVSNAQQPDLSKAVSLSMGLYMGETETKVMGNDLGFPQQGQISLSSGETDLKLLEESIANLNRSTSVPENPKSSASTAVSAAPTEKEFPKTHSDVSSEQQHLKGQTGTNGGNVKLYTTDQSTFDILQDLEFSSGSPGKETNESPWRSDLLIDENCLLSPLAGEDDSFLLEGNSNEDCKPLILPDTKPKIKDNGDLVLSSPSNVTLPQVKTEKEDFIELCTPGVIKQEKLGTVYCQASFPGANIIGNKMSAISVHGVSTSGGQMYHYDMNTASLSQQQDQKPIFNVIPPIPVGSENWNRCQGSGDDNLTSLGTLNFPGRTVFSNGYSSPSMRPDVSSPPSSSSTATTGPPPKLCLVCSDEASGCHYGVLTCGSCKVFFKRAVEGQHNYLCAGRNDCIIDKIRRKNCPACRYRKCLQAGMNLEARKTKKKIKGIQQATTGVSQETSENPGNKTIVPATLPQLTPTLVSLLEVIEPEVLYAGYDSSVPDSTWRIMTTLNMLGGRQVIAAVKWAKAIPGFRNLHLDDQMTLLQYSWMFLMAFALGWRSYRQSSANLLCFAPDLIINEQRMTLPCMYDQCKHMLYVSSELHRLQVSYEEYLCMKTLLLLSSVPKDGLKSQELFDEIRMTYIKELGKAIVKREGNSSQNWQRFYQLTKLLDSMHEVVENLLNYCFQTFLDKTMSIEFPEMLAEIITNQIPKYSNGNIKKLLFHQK
How it was run: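 Fluorescence intensity from LiveBLAzer B/G FRET substrate (2 h, room temperature) reports beta-lactamase expression driven by the glucocorticoid response element in GR-bla HeLa cells after 18 h compound exposure at 37 C.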

[10] = target: Glucocorticoid receptor (Homo sapiens) (UniProt P04150); experiment: qHTS assay to identify small molecule antagonists of the glucocorticoid receptor (GR) signaling pathway (AID 720692; active means well fitted inhibition curve with a large enough effect in the signal ratio in the repeat runs, not every such curve was filed as active; the % refers to the signal ratio; further: potency means the concentration at half of the fitted maximal effect)
How it was run: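 HeLa GR-bla cells; cmpd + dex 5 nM final, 18 h 37 C; LiveBLAzer B/G FRET substrate 2 h RT; fluorescence intensity read. Antagonist mode, qHTS.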

Measured: Potency

COc1cc(C=O)ccc1O
not listed: [9] | [10]
inactive: all other assays above

Nc1cccc(N)c1
not listed: [9] | [10]
inactive: all other assays above

CCCCOCCOCCSC#N
inactive: all assays above

Cc1c(N(C)CS(=O)(=O)O)c(=O)n(-c2ccccc2)n1C
not listed: [10]
inactive: all other assays above

CN/C(=C\[N+](=O)[O-])NCCSCc1ccc(CN(C)C)o1
inactive: all assays above

N[C@@H](Cc1c[nH]c2ccc(O)cc12)C(=O)O
inactive: all assays above

CC(=O)/C=C/C1=C(C)CCCC1(C)C
not listed: [9] | [10]
inactive: all other assays above

CO[C@H]1C=CO[C@@]2(C)Oc3c(C)c(O)c4c(O)c(c(/C=N/N5CCN(C)CC5)c(O)c4c3C2=O)NC(=O)/C(C)=C\C=C[C@H](C)[C@H](O)[C@@H](C)[C@@H](O)[C@@H](C)[C@H](OC(C)=O)[C@@H]1C
not listed: [9] | [10]
inactive: all other assays above

COc1cc(O)c(C(=O)c2ccccc2)cc1S(=O)(=O)O
not listed: [9] | [10]
inactive: all other assays above

O=c1c(-c2ccc(O)cc2)coc2cc(O)cc(O)c12
not listed: [10]
inactive: all other assays above

CC(C)CC(C)CC(O)CC(C)C (stereo not drawn)
not listed: [9] | [10]
inactive: all other assays above

CN(C)C=O
not listed: [9] | [10]
inactive: all other assays above

c1ccc2[nH]c(-c3cscn3)nc2c1
inactive: all assays above

CC1(C)O[C@@H]2[C@@H](CO[C@@]3(COS(N)(=O)=O)OC(C)(C)O[C@@H]23)O1
not listed: [9] | [10]
inactive: all other assays above

O=[N+]([O-])c1ccc(O)cc1
not listed: [9] | [10]
inactive: all other assays above

CCCCOCCOCCOC(C)=O
inactive: all assays above

C[C@]12CC[C@@H]3c4ccc(O)cc4CC[C@H]3[C@@H]1CCC2=O
not listed: [9] | [10]
inactive: all other assays above

C[C@]12C[C@H](O)[C@H]3[C@@H](CCC4=CC(=O)CC[C@@]43C)[C@@H]1CC[C@@H]2C(=O)CO
active: [9] 169 nM and 69.3 nM and 123 nM | [10] 674 nM and 390 nM
inactive: all other assays above

Cc1cccc(C)c1O
not listed: [9] | [10]
inactive: all other assays above

Cc1cnc(NC(=O)C2=C(O)c3ccccc3S(=O)(=O)N2C)s1
inactive: all assays above

O=C1CCCCCN1
not listed: [9] | [10]
inactive: all other assays above

NC(N)=NC(N)=NCCc1ccccc1
inactive: all assays above

C=C(C)C(N)=O
not listed: [9] | [10]
inactive: all other assays above

Cc1ccc(O)c(-n2nc3ccccc3n2)c1
inactive: all assays above

CC(=O)CCC(C)C
inactive: all assays above

CCN(CC)CCOC(=O)c1ccc(N)cc1
not listed: [9] | [10]
inactive: all other assays above

CCN1CCCC1=O
inactive: all assays above

NCCNc1cccc2ccccc12
inactive: all assays above

COC(=O)C1CCC(C(=O)OC)CC1 (stereo not drawn)
not listed: [9] | [10]
inactive: all other assays above

C[C@]12C=CC(=O)C=C1CC[C@@H]1[C@@H]2C(=O)C[C@@]2(C)[C@H]1CC[C@]2(O)C(=O)CO
not listed: [9] | [10]
inactive: all other assays above

O=C(O)CCCCC1CCSS1 (stereo not drawn)
inactive: all assays above

COc1ccc(O)cc1
inactive: all assays above

C=CC(=O)NC(C)(C)CS(=O)(=O)O
not listed: [1] | [9] | [10]
inactive: all other assays above

CCOC(=O)C(C)(C)Oc1ccc(Cl)cc1
inactive: all assays above

C#C[C@]1(O)CC[C@H]2[C@@H]3CCc4cc(O)ccc4[C@H]3CC[C@@]21C
active: [10] 1.54 µM
not listed: [9]
inactive: all other assays above

C=CCOC(=O)CC(C)C
inactive: all assays above

CCCCCCCCCCCCCC(=O)OC(C)C
inactive: all assays above

N[C@@H](Cc1c[nH]c2ccccc12)C(=O)O
inactive: all assays above

O=C1OC(c2ccc(O)cc2)(c2ccc(O)cc2)c2ccccc21
not listed: [1] | [9] | [10]
inactive: all other assays above

CC(C)(C)NCC(O)c1ccc(O)c(CO)c1 (stereo not drawn)
inactive: all assays above

COC(=O)c1ccc(C=O)cc1
inactive: all assays above

C[C@]12CC[C@@H]3c4ccc(O)cc4C[C@@H](CCCCCCCCCS(=O)CCCC(F)(F)C(F)(F)F)[C@H]3[C@@H]1CC[C@@H]2O (stereo partly drawn)
active: [10] 1.23 µM
inactive: all other assays above

CCOCCO
inactive: all assays above

CC(C)(C)CC(C)(C)c1ccc(O)c(-n2nc3ccccc3n2)c1
inactive: all assays above

NC(=O)NO
inactive: all assays above

OC[C@@H](O)[C@@H](O)[C@H](O)[C@H](O)CO
not listed: [1] | [9] | [10]
inactive: all other assays above

CCc1cc(C(N)=S)ccn1
inactive: all assays above

CCCCNC(=O)NS(=O)(=O)c1ccc(N)cc1
not listed: [1] | [9] | [10]
inactive: all other assays above
